Results from ChEMBL document CHEMBL3988442, “University of Dundee, Small-Polar-MMV Screening Library” (2021).
Screen size: about 48,000 compounds; about 13,000 (27%) showed an effect of 50% or more. This is one part of the list.

What follows are compounds tested on Wolbachia pipientis (assay: Anti-Wolbachia Cell-Based Screen). Conditions: 5 µM.
Type: functional
Design: scale not given: in the data most compounds retested in dose-response had high values
With `Cn1c(N)nnc1SC1CCCN(c2ccccc2F)C1=O` (stereo not given) the “Percent Effect” value was -7.514%.
In the case of `Nc1nc(CN2CCOC(Cn3cncn3)C2)nc2ccccc12` (stereo not given), the “Percent Effect” value is reported as -0.7232%.
With `CCn1cnnc1Cc1nc2c([nH]1)CC(c1ccc(Cl)cc1)CNC2=O` (stereo not given) the “Percent Effect” value was 5.995%.
For `CC(C)n1ccnc1C1CCCN(c2ccncc2F)C1` (stereo not given), the “Percent Effect” value was 20.23%.
In the case of `O=C(c1ncc[nH]1)N1CCC(n2cc(-c3ccccn3)nn2)CC1`, the “Percent Effect” value is reported as -4.702%.
`CC(C)CCN(C)C(=O)c1cnc2c(cnn2CC(C)C)c1` was tested, and the “Percent Effect” value was 1.745%.
With `CN(C)C(C(=O)N1CCC(N2CCSCC2)CC1)c1ccccc1F` (stereo not given) the “Percent Effect” value was 11.01%.
In the case of `CCN(CC)Cc1cc(=O)n2c(n1)CN(C(=O)c1ccnnc1)CCC2.O=C(O)C(F)(F)F`, the “Percent Effect” value is reported as 96.84%.
With `CCN1Cc2cc3c(cc2NCCC1=O)OCO3` the “Percent Effect” value was 124.2%.
In the case of `CCN(CC1CCCO1)C(=O)Nc1cc(C(N)=O)ccc1OC` (stereo not given), the “Percent Effect” value is reported as 103.2%.
For `CCc1cnccc1C(=O)NC1CCN(C(=O)C2CCCCC2)CC1`, the “Percent Effect” value was 87.11%.
In the case of `Cc1ccccc1C1(CNC(=O)NC(C)c2nncn2C)CC1` (stereo not given), the “Percent Effect” value is reported as 118.5%.
In the case of `O=C(C1CCC1)N1CCN(C(=O)c2cnccn2)[C@H]2CS(=O)(=O)C[C@H]21`, the “Percent Effect” value is reported as -11.57%.
For `Cc1[nH]c2ccccc2c1CCNC(=O)N1CCC2(C1)OCCO2`, the “Percent Effect” value was 5.663%.
In the case of `Cc1ccc(N2CCCN(C(=O)c3c(C)oc(C)c3C)CC2)nn1`, the “Percent Effect” value is reported as 8.16%.
In the case of `CCN1CCC(CC(=O)NCCc2nc(C)c(Cl)s2)CC1`, the “Percent Effect” value is reported as -2.005%.
`Cc1nc(-c2cccc(N3CCC(N4CCCC4)CC3)c2)cs1` was tested, and the “Percent Effect” value was -1.882%.
For `C=C/C=c1\c(=C/C)oc2c(NCc3ccccc3)nc(CC)nc12`, the “Percent Effect” value was 112.6%.
With `CCC1CN(CCCNS(C)(=O)=O)c2ccccc2O1` (stereo not given) the “Percent Effect” value was -7.766%.
`COCc1cccc(CNCc2c(C)nn(C)c2N(C)C)c1` was tested, and the “Percent Effect” value was -4.219%.
`O=C(N[C@@H]1CCN(C(=O)C2CCOCC2)C[C@H]1O)c1ccccn1` was tested, and the “Percent Effect” value was 2.955%.
With `CSCC(C)N(C)S(=O)(=O)c1ccc(Cl)cc1C#N` (stereo not given) the “Percent Effect” value was -5.71%.
`CCOCC(O)CN1CCN(C(=O)c2cccnc2OC)CC1` (stereo not given) was tested, and the “Percent Effect” value was -8.967%.
In the case of `N#Cc1cccc(N2CCCC3(CN(C(=O)NC4CC4)CCO3)C2)c1` (stereo not given), the “Percent Effect” value is reported as 4.321%.
With `Cc1cnc(N2CC[C@@]3(O)CCCC[C@H]3C2)nc1-c1ccnn1C` the “Percent Effect” value was -8.985%.
In the case of `Cc1nc(COC[C@@]23CCC[C@@H]2CN(CC2CCOCC2)C3)cs1.O=C(O)C(F)(F)F`, the “Percent Effect” value is reported as 1.66%.
For `Cc1nnc(N2CCCC3(CN(c4ccccn4)CCO3)C2)o1.O=C(O)C(F)(F)F` (stereo not given), the “Percent Effect” value was 102.3%.
With `CN(C(=O)c1cccc(Cl)c1)C1CCN(c2ccccn2)CC1` the “Percent Effect” value was 127.4%.
With `Cc1cc(=O)[nH]c(-n2nc(C)c(CCC(=O)NCC(C)C)c2C)n1` the “Percent Effect” value was 133.4%.
In the case of `Cc1cc(NCCCNS(C)(=O)=O)nc2ccccc12`, the “Percent Effect” value is reported as -15.92%.
With `Cn1cc(NC(=O)NC2CCCN(c3ccccc3Cl)C2=O)cn1` (stereo not given) the “Percent Effect” value was -13.39%.
For `CN(Cc1ccsc1)C(=O)c1nc(N2CCCC2)ncc1Cl`, the “Percent Effect” value was -53.64%.
`Cc1cc(C(=O)N2C[C@@H]3COC[C@]3(CN(C)C)C2)c(C)o1.O=C(O)C(F)(F)F` was tested, and the “Percent Effect” value was -9.437%.
`OC1CCN(Cc2ccc(CNc3ncc(Cl)cc3F)cc2)CC1` was tested, and the “Percent Effect” value was 12.54%.
`Cc1cc(=O)n(CC(=O)NC2CCCCC2)c2ccccc12` was tested, and the “Percent Effect” value was -8.945%.
For `CN1CCO[C@@H]2CN(S(=O)(=O)c3cccs3)CC[C@@H]2C1.O=C(O)C(F)(F)F`, the “Percent Effect” value was 99.53%.
`COCC1CN(C(=O)COc2ccccc2)Cc2ncn(C)c21.O=C(O)C(F)(F)F` (stereo not given) was tested, and the “Percent Effect” value was -7.331%.
For `Cc1nc(N2Cc3cnn(Cc4ccc(F)cc4)c3C2)no1`, the “Percent Effect” value was -13.57%.
In the case of `CCCn1ccc2cc(NC(=O)NCCn3cnnc3CC)ccc21`, the “Percent Effect” value is reported as -13.76%.
In the case of `CC(C)CC(N)C1=N/C(=C2\N=CN=N2)NO1` (stereo not given), the “Percent Effect” value is reported as -1.816%.
`Cc1cc(C(=O)N2CCNC(=O)C2)c(C)n1CC(F)(F)F` was tested, and the “Percent Effect” value was -17.07%.
With `CC[C@H]1N(CC2CCOCC2)CCC[C@]12CCC(=O)N2.O=C(O)C(F)(F)F` the “Percent Effect” value was -18.34%.
`Cc1cc(C)c(C(=O)N2CCn3nc(C(=O)NCCN(C)C)cc3C2)[nH]1` was tested, and the “Percent Effect” value was -6.569%.
In the case of `CC(Cn1cccn1)NC(=O)NCc1ccc(S(C)(=O)=O)cc1` (stereo not given), the “Percent Effect” value is reported as 102.2%.
For `COc1cc(NC(=O)C2CC(=O)N(c3cccc(Br)c3)C2)ncn1` (stereo not given), the “Percent Effect” value was -7.851%.
`O=C(O)[C@@H]1CN(C2CCOCC2)C[C@H]1C1CC1` was tested, and the “Percent Effect” value was 12.44%.
For `CC(C)C(=O)N1CCCC2(C1)CN(c1nncs1)CCO2.O=C(O)C(F)(F)F` (stereo not given), the “Percent Effect” value was 94.93%.
For `CCc1noc(CC)c1CC(=O)N1CCN(C(=O)C2CCCC2)CC1`, the “Percent Effect” value was -21.61%.
For `CCCN1CCN(Cc2cccc(OC(C)C)c2)[C@H]2CS(=O)(=O)C[C@H]21`, the “Percent Effect” value was -22.43%.
For `CCNC(=O)NC1CCN(c2ccc(S(=O)(=O)CC)cc2)CC1`, the “Percent Effect” value was -0.338%.
`CC(=O)N1CCN(C(=O)CCNc2snc(Cl)c2C#N)CC1` was tested, and the “Percent Effect” value was -5.282%.
In the case of `COCc1ncn2c1CN(C(=O)c1cccc3cccnc13)CC2.O=C(O)C(F)(F)F`, the “Percent Effect” value is reported as 103%.
With `NC(=O)CN1CCN(S(=O)(=O)N2CCCC2c2ccco2)CC1` (stereo not given) the “Percent Effect” value was -1.711%.
With `O=C(NCc1ccco1)Nc1cccc(S(=O)(=O)C(F)F)c1` the “Percent Effect” value was 12.8%.
For `Cc1cc(N2CCC(NCCOc3ccccc3)CC2)nc(C)n1`, the “Percent Effect” value was 2.138%.
